CtBP-E1A blk: CtBP/E1A binding inhibition | AlphaScreen GST-E1A/His-CtBP binding, 1536-well; active compounds read low | activity change, % (test concentration not listed) | 340,000 tested, 0.49% active | AID 651724; in the data active means activity change below about -65%; inconclusive means mostly about -30% to -63%; further: on the % scale 0 is the no-effect control and ±100 the full control effect
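GST-E1A and His-tagged CtBP (125 nM each as 5X stock) were preincubated with pin-transferred compound for 2 h at 37 °C in the dark, then glutathione donor and nickel acceptor beads were added for 1 h before AlphaScreen reading.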
BAZ2B inh: inhibitors of human BAZ2B bromodomain; Q9UIF8; AlphaScreen BAZ2B-H3K14Ac peptide displacement; Potency, µM (titrated, usually from 114 µM), for the others: top-dose activity change, negative = inhibition, hits mostly inhibitors; 360,000 tested, 4.4% active; AID 504333; further: potency means the concentration at half of the fitted maximal effect; on the % scale 0 is the no-effect control and ±100 the full control effect; nearly all actives have a fitted effect of over 60% in size
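Multi-concentration screen (max 110 uM) measuring displacement of acetylated histone H3 peptide from BAZ2B by AlphaScreen, using 50 nM protein, 50 nM peptide and 10 ug/mL streptavidin donor plus Ni-chelate acceptor beads.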
JMJD2A Tudor inh: blocks the human JMJD2A Tudor domain; O75164; AlphaScreen JMJD2A-Tudor / H3K4me3 peptide binding; Potency, µM (top dose mostly 114 µM), for the others: at the top dose activity change, negative = inhibition, actives largely listed as inhibitors; 390,000 tested, 4.4% active; AID 504339; further: potency means the concentration at half of the fitted maximal effect; on the % scale 0 is the no-effect control and ±100 the full control effect; nearly all actives have a fitted effect of over 50% in size
Six1-Eya2 inh: inhibitors of human Six1/Eya2 interaction | AlphaScreen GST-Six1/His-Eya2 binding, biochemical; active compounds read low | activity change, % (no concentration beside the values) | 360,000 tested, 0.56% active; in the data active means activity change below about -65%; inconclusive means mostly about -30% to -63%; further: on the % scale 0 is the no-effect control and ±100 the full control effect
Target sequence (O00167 whole entry, looked up): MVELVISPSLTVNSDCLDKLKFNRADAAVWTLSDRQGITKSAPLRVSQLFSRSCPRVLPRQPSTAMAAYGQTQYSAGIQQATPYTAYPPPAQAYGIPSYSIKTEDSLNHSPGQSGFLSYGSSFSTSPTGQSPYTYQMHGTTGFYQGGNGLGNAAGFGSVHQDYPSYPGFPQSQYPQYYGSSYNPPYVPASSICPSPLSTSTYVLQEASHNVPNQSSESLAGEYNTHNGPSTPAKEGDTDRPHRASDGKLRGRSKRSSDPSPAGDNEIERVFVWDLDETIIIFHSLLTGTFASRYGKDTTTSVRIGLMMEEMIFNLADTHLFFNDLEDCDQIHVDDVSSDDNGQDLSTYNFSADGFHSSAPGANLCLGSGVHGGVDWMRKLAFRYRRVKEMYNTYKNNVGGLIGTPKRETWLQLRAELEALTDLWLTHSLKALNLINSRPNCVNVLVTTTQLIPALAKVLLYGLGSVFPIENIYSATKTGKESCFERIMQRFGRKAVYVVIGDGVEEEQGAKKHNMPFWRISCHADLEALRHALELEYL
Target sequence (Q15475 whole entry, looked up): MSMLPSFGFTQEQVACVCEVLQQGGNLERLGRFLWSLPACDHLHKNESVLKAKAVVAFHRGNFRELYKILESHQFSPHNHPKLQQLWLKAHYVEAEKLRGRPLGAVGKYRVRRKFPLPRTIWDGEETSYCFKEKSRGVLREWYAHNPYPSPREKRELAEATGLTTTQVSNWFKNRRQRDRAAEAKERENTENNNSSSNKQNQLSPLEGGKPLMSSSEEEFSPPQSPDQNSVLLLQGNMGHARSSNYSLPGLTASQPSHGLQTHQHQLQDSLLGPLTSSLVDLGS
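Six1/Eya2 binding was read as AlphaScreen signal after compounds were pinned into GST-Six1 plus His-tagged Eya2 (5X stock 250/500 nM) in pH 8.0 Tris/NaCl/TCEP buffer, beads added, then incubated 1 h, 37 C, dark.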
HP1b binding inh: inhibitors of HP1-beta chromodomain binding to methylated histone tails; Potency, µM (highest dose often 114 µM), for inactives: top-dose activity change, negative = inhibition, hits mostly inhibitors; 390,000 tested, 0.56% active; AlphaScreen HP1-beta / biotin-H3K9me3 peptide binding; AID 540317; further: potency means the concentration at half of the fitted maximal effect; nearly all actives have a fitted effect of over 70% in size
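AlphaScreen: HP1-beta (50 nM) preformed 30 min with biotin-H3(1-18)K9me3 peptide (50 nM) in PBS pH 7.4, 0.01% Tween-20. Compound added for 30 min at RT, then streptavidin donor/nickel chelate acceptor beads (10 ug/mL) for 30 min.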
TDP1 inh: TDP1 (human) enzyme inhibition; Potency, µM (titrated, usually from 130 µM), inactives show top-dose activity change, negative = inhibition, usual class: inhibitors; Q9NUW8; recombinant TDP1, AlphaScreen DNA substrate cleavage; 350,000 tested, 0.28% active; further: potency means the concentration at half of the fitted maximal effect; on the % scale 0 is the no-effect control and ±100 the full control effect; nearly all actives have a fitted effect of over 40% in size
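Signal: AlphaScreen proximity between streptavidin donor and anti-FITC acceptor beads on intact substrate. Reaction: Tdp1 1 nM, substrate 15 nM final, 5 min RT after 15 min compound preincubation.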
The depositor's hits bear a star; ? = inconclusive; . = no result shown; [ ] = dose if it differs, or a comment. Shown are actives, neighbours in structure and some others; about 5.3% of the full set was active somewhere. Unless noted, the call rests on the fitted dose curve; in most records, active means well fitted inhibition curve with a large enough effect; inconclusive means small, poorly fitted or top-dose-only effect; inactive means no such curve, though single readings can be large or run the other way.

SMILES | CtBP-E1A blk | BAZ2B inh | JMJD2A Tudor inh | Six1-Eya2 inh | HP1b binding inh | TDP1 inh
COC(=O)C(C(C)=O)C1=C/C(=N\S(=O)(=O)c2ccc(C)cc2)c2ccccc2C1=O (stereo unspecified) | -11 | -10% | -23% | -12 | -20% | 1%
COc1ccc(N2CCN(S(=O)(=O)CCNC(=O)c3ccc(C(F)(F)F)cc3)CC2)cc1 | . | -3% | -6% | . | 11%[57 µM] | 1%
CC(=O)c1ccc(-c2cccc(-c3nc4ccccn4c3NC3CCCCC3)c2)cc1 | . | 40µM* | ? | -22 | -14% | 7%
COc1ccccc1NC(C)=[N+](C)CCNS(=O)(=O)c1ccc(Cl)cc1 | 0 | 25µM* | ? | 4 | ? | ?
Cc1cc(N)n(-c2ccc(Oc3ccccc3)c(S(=O)(=O)O)c2)n1 | 2 | 56µM* | -32% | -21 | 23% | 0%
COc1ccc(-c2nc(-c3ccccn3)no2)cc1 | 3 | -20% | 4% | 0 | 52% | -3%
CC(=O)Nc1nc2ccccc2n1CCN1CCOCC1 | 6 | -37% | 4.5µM* | 5 | -13% | 5%
C#CCOCCOCCOCCNc1nc(N2CCN(C(=O)[C@H](C)n3cc(CCC(=O)O)nn3)CC2)nc(N2CCN(C(=O)[C@H](CCCCN)n3cc(CCCC)nn3)CC2)n1 | 7 | . | -17% | 12 | 23% | .
Cc1ccc(NC(=O)CN(C)CC(=O)Nc2ccc(N3CCOCC3)cc2)c(C)c1 | 0 | ? | -11% | -2 | 25% | 0%
CCN(CC)CCN(CC(=O)N(C1CCCCC1)C1CCCCC1)C(=O)c1ccco1 | -1 | 50µM* | 1.6µM* | 16 | ? | .
COc1ccc(-c2csc3ncnc(N4CCN(c5cccc(OC)c5)CC4)c23)cc1 | -3 | -20% | -29% | -11 | -2% | 6%
C#CCOCCOCCOCCNc1nc(N2CCN(C(=O)CCCCCCCCCCNC(=O)Cn3cc(C[C@@H](C)O)nn3)CC2)nc(N2CCN(C(=O)CCCCCCCCCCNC(=O)[C@H](CCCCN)n3cc(C[C@@H](C)CC)nn3)CC2)n1 | -16 | ? | 79µM* | -21 | ? | .
Fc1ccc(-c2noc3ncnc(NCC4CCN(Cc5ccc(Cl)cc5)CC4)c23)cc1 | . | 1%[57.1 µM] | -24% | . | 25% | 5%
Cc1cc(-c2ccccc2)c(C#N)c(=S)[nH]1 | -4 | -9% | 6.3µM* | -1 | 79µM* | 6%
Clc1ccc(C2Nc3cccc4cccc(c34)N2)cc1 | 0 | ? | ? | -3 | -19% | 10%
Cc1c(C=O)c(Cl)n(C)c(=O)c1C#N | 1 | 56µM* | 79µM* | -3 | 12% | 8%
Cc1ccccc1OCC(=O)N(Cc1ccc(N(C)C)cc1)CC1CCCO1 (stereo unspecified) | . | 32µM* | 45µM* | . | ? | 9%
Nc1ccc(C(=O)Nc2ccc3c(O)cc(S(=O)(=O)O)cc3c2)cc1 | ? | . | 56µM* | ? | -7%[57 µM] | .
OC(CN1CCCC1)Cn1ccc2ccccc21 (stereo unspecified) | . | 50µM* | 20µM* | -2 | 23% | .
COc1cccc(CSc2nc3n(n2)C(c2ccccc2C)C(C(=O)Nc2ccccc2OC)=C(C)N3)c1 (stereo unspecified) | . | -14% | -30% | . | -13% | 5%
CCOc1ccc(N(c2nc(-c3ccc(OC)c(OC)c3)no2)c2nc(-c3ccc(OC)c(OC)c3)no2)cc1 | . | -1% | -18% | . | 17% | 4%
Cc1cc(Nc2cccc(C(F)(F)F)c2)nc2ccc(NC(=O)c3cccnc3)cc12 | . | 16% | -10% | . | 39% | 11%
CC[C@H](C)[C@H](NC(=O)[C@H](CC(C)C)NC(=O)[C@@H](N)CO)C(=O)NCC(=O)N[C@@H](CCCN=C(N)N)C(=O)N[C@@H](CC(C)C)C(=O)O | . | . | . | . | . | 7%
COc1ccccc1CN1CCCC(C(=O)N2CCCCC2)C1 (stereo unspecified) | 3 | 45µM* | 1.8µM* | 9 | 71µM* | .
CC(C)(C)c1ccc(S(=O)(=O)NCc2nc3cccnc3n2Cc2ccccc2Cl)cc1 | . | -8% | -19% | . | 11%[57 µM] | 4%
SMILES | CtBP-E1A blk | BAZ2B inh | JMJD2A Tudor inh | Six1-Eya2 inh | HP1b binding inh | TDP1 inh
Cc1ccc(OCC(=O)Nc2ccc(Cl)c(-c3nc4ncccc4o3)c2)cc1C | . | -1% | -1% | . | 46% | 5%
Cc1ccc(/C=C2/SC(=S)N(c3ccc(S(=O)(=O)Nc4nccs4)cc3)C2=O)cc1 | -23 | ? | ? | -24 | ? | .
CN(C)S(=O)(=O)c1cccc(NC(=S)NNC(=O)c2cc3ccccc3cc2O)c1 | ? | ? | 40µM* | ? | -27%[57 µM] | 9%
O=C(NCc1ccc(F)cc1Cl)c1ccc(CSCc2ccccc2Cl)o1 | . | 20% | -8% | . | 52% | 3%
CCc1ccc(NC(=O)Cc2c(C(=O)O)c(C)cn2C)cc1 | . | -27% | -24% | . | -6% | 6%
COc1ccccc1NC(=O)CSc1nc2ccccc2c2nc(-c3ccccc3)nn12 | . | -2% | 32µM* | . | 28% | -3%
NC(CO)c1csc(Nc2ccc(C(F)(F)F)cn2)n1 (stereo unspecified) | -74* | . | . | ? | . | .
CN(C)c1ccc(C2C3CCCc4ccccc4C3=NN2C)cc1 (stereo unspecified) | -12 | 32µM* | 25µM* | -14 | ? | 14%
Cc1nc(S(=O)(=O)N2CCOCC2)c(C#N)c(C)c1Cl | 5 | -25% | 79µM* | 2 | 2% | 3%
CSc1cccc(NC(=O)CC(c2cccs2)N2Cc3ccccc3C2=O)c1 (stereo unspecified) | . | -20% | -13% | . | 44% | 3%
Cc1cccc(CN2CCC(CNC(=O)Cn3ncc4c([nH]c5ccc(C)cc54)c3=O)CC2)c1 | . | 0%[57.1 µM] | -11% | . | 18% | -1%
Cc1ccc(-c2csc(N/N=C/c3ccco3)n2)cc1 | -25 | ? | 50µM* | -26 | -38% | 10%
Nc1cc(-c2ccc(Cl)cc2)nn1S(=O)(=O)c1cccc2nsnc12 | -2 | ? | 45µM* | -27 | -22% | 9%
Cc1cc(C(=S)N2CCOCC2)c(C)n1-c1ccc(Cl)cc1 | -9 | 50µM* | 28µM* | -16 | 45µM* | 3%

Compound activity as filed in PubChem BioAssay.
